Source: PubChem BioAssay AID1159580 (chemical genetic matrix, 2015)
Values joined by “and” are separate entries in the source; they are usually repeats but may differ in a detail not shown here. Identical values can stand only once. In all, about 5,500 compounds went through this assay and about 2,000 (36%) were called active. Inconclusive results (about 18%) are left out. Rule as the data show it: active = normalized growth mostly below about 0.91 (no sharp cut-off); inconclusive = no clear call, values can overlap the other calls; inactive = mostly above about 0.92. This is one part of the list.

Test: chemical genetic growth profiling, strain panel (AID 1159580);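 also: tested at 20 µM; growth read once vehicle control cultures reached saturation at 30 °C; 1 = growth at the plate median or of vehicle wells; lower values mean less growth of the strain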
Details: S. cerevisiae deletion strains, growth OD

Measured: normalized growth

CC1(C)S[C@@H]2[C@H](NC(=O)[C@H](NC(=O)N3CCNC3=O)c3ccccc3)C(=O)N2C1C(=O)O (stereo partly drawn)
inactive: locus YAL021C, strain ccr4, active compounds read low 0.989 | locus YAL026C, strain drs2, active compounds read low 0.984 | locus YAL030W, strain snc1, active compounds read low 0.969 | locus YBL061C, strain skt5, active compounds read low 0.971 | locus YBR009C, strain hhf1, active compounds read low 0.995 | locus YBR021W, strain FUR4, active compounds read low 1.04 | locus YBR023C, strain chs3, active compounds read low 0.979 | locus YBR171W, strain sec66, active compounds read low 0.974 | locus YBR229C, strain ROT2, active compounds read low 1 | locus YBR231C, strain swc5, active compounds read low 0.984 | locus YBR279W, strain paf1, active compounds read low 0.993 | locus YCL011C, strain gbp2, active compounds read low 0.964 | locus YCL016C, strain dcc1, active compounds read low 0.986 | locus YCL029C, strain bik1, active compounds read low 0.99 | locus YCL061C, strain MRC1, active compounds read low 0.99 | locus YCL069W, strain vba3, active compounds read low 0.996 | locus YCR088W, strain abp1, active compounds read low 0.985 | locus YDL005C, strain med2, active compounds read low 0.978 | locus YDL035C, strain GPR1, active compounds read low 0.992 | locus YDL040C, strain nat1, active compounds read low 0.984 | locus YDL074C, strain BRE1, active compounds read low 1.06 | locus YDL101C, strain DUN1, active compounds read low 0.998 | locus YDL134C, strain PPH21, active compounds read low 1 | locus YDL185W, strain tfp1, active compounds read low 0.952 | locus YDL192W, strain arf1, active compounds read low 0.982 | locus YDR001C, strain nth1, active compounds read low 0.975 | locus YDR069C, strain doa4, active compounds read low 0.988 | locus YDR101C, strain arx1, active compounds read low 1.03 | locus YDR137W, strain rgp1, active compounds read low 0.977 | locus YDR159W, strain sac3, active compounds read low 1 | locus YDR162C, strain NBP2, active compounds read low 0.972 | locus YDR195W, strain ref2 0.995 | locus YDR297W, strain sur2, active compounds read low 0.979 | locus YDR318W, strain mcm21, active compounds read low 0.988 | locus YDR334W, strain swr1, active compounds read low 0.935 | locus YDR335W, strain msn5, active compounds read low 0.971 | locus YDR388W, active compounds read low 0.987 | locus YDR392W, strain spt3, active compounds read low 0.908 | locus YDR502C, strain sam2, active compounds read low 1 | locus YEL003W, strain gim4, active compounds read low 0.994 | locus YEL037C, strain rad23, active compounds read low 0.984 | locus YEL061C, strain CIN8 (second series), active compounds read low 0.984 | locus YEL061C, strain CIN8, active compounds read low 0.996 | locus YER015W, strain faa2, active compounds read low 0.971 | locus YER016W, strain bim1, active compounds read low 1 | locus YER110C, active compounds read low 0.982 | locus YER111C, strain swi4, active compounds read low 0.983 | locus YER155C, strain BEM2 (second series), active compounds read low 0.993 | locus YER155C, strain BEM2, active compounds read low 1.01 | locus YER167W, strain BCK2, active compounds read low 0.997 | locus YFR010W, strain ubp6, active compounds read low 0.967 | locus YGL078C, strain dbp3, active compounds read low 0.989 | locus YGL086W, strain mad1, active compounds read low 1.02 | locus YGL167C, strain pmr1, active compounds read low 0.987 | locus YGL173C, strain kem1, active compounds read low 0.967 | locus YGL227W, strain vid30, active compounds read low 0.994 | locus YGL240W, strain doc1, active compounds read low 1 | locus YGL248W, strain PDE1, active compounds read low 1.01 | locus YGL253W, strain hxk2, active compounds read low 0.996 | locus YGR135W, strain pre9, active compounds read low 0.95 | locus YGR252W, strain gcn5, active compounds read low 1 | locus YHR013C, strain ard1, active compounds read low 0.957 | locus YHR027C, strain rpn1, active compounds read low 0.966 | locus YHR030C, strain SLT2, active compounds read low 0.984 and 0.983 | locus YHR079C, strain IRE1 (second series), active compounds read low 0.983 | locus YHR079C, strain IRE1, active compounds read low 0.963 | locus YHR094C, strain hxt1, active compounds read low 0.982 | locus YHR129C, strain ARP1, active compounds read low 0.997 | locus YHR142W, strain chs7, active compounds read low 0.955 | locus YHR200W, strain rpn10, active compounds read low 0.989 | locus YIL066C, strain RNR3, active compounds read low 0.99 | locus YIL073C, strain SPO22, active compounds read low 0.902 | locus YIL125W, strain kgd1, active compounds read low 1 | locus YIR030C, strain dcg1, active compounds read low 0.969 | locus YJL092W, strain hpr5, active compounds read low 0.988 | locus YJL095W, strain BCK1 (second series), active compounds read low 0.989 | locus YJL095W, strain BCK1, active compounds read low 1.04 and 0.971 | locus YJL115W, strain asf1, active compounds read low 0.96 | locus YJL129C, strain trk1, active compounds read low 1.01 | locus YJL134W, strain LCB3, active compounds read low 0.993 | locus YJL154C, strain vps35, active compounds read low 0.972 | locus YJL164C, strain tpk1, active compounds read low 0.996 | locus YJL166W, strain qcr8, active compounds read low 0.956 | locus YJL168C, strain set2, active compounds read low 0.998 | locus YJL187C, strain SWE1 (second series), active compounds read low 1 | locus YJL187C, strain SWE1, active compounds read low 0.988 | locus YJR043C, strain POL32, active compounds read low 1.03 | locus YJR066W, strain TOR1, active compounds read low 0.966
